Data published in PubChem BioAssay (NCATS).
Records with an inconclusive call do not appear. The source made the active and inactive calls. Unless noted, calls come from the whole dose curve; as a rule, active = well fitted inhibition curve with a large enough effect; inconclusive = small, poorly fitted or top-dose-only effect; inactive = flat fitted curve, though single readings scatter.

Tests used:
[1] = qHTS for identification of novel therapeutic agents for treatment of microphthalmiaassociated transcription factor (MiT) renal cell carcinoma (RCC) (AID 1963991); settings: CellTiter-Glo, 48 h, stronger effect = lower value
Method in brief: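 Viability of three TFE3-fusion renal carcinoma lines measured by CellTiter-Glo after 48 h treatment with each of 1912 compounds at 11 concentrations. Responses scaled between DMSO (100%) and empty wells (0%) before curve fitting.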

[2] = qHTS profiling for inhibitors of Plasmodium falciparum proliferation (AID 504749); note: nearly all actives have a fitted effect of over 60% in size; note: potency is the fitted concentration of half-maximal effect;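 for activity, negative = inhibition: 0% = DMSO vehicle and full inhibition = artemisinin control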; settings: P. falciparum in erythrocytes, SYBR Green DNA, 72 h
Method in brief: (§1)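 P. falciparum-infected erythrocytes (0.3% parasitemia, 2.5% hematocrit) incubated with compound 72 h at 37 C, 5% CO2. Parasite DNA detected by SYBR Green after lysis, overnight at room temperature; normalised to 0.29 uM artemisinin and DMSO.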

AA1029 = assay: as above; settings: P. falciparum in erythrocytes, SYBR Green DNA, 72 h; series mostly up to 28.7 µM
Method in brief: as §1

ATS189 = assay: as above; settings: P. falciparum in erythrocytes, SYBR Green DNA, 72 h; series mostly up to 28.7 µM
Method in brief: as §1

ATS95 = assay: as above; settings: P. falciparum in erythrocytes, SYBR Green DNA, 72 h; series mostly up to 28.7 µM
Method in brief: as §1

C2A = assay: as above; settings: P. falciparum in erythrocytes, SYBR Green DNA, 72 h; series mostly up to 28.7 µM
Method in brief: as §1

CP185 = assay: as above; settings: P. falciparum in erythrocytes, SYBR Green DNA, 72 h; series mostly up to 28.7 µM
Method in brief: as §1

CP192 = assay: as above; settings: P. falciparum in erythrocytes, SYBR Green DNA, 72 h; series mostly up to 28.7 µM
Method in brief: as §1

CP211 = assay: as above; settings: P. falciparum in erythrocytes, SYBR Green DNA, 72 h; series mostly up to 28.7 µM
Method in brief: as §1

CP217 = assay: as above; settings: P. falciparum in erythrocytes, SYBR Green DNA, 72 h; series mostly up to 28.7 µM
Method in brief: as §1

3D7 = assay: as above; settings: P. falciparum in erythrocytes, SYBR Green DNA, 72 h; series mostly up to 28.7 µM
Method in brief: as §1

7G8 = assay: as above; settings: P. falciparum in erythrocytes, SYBR Green DNA, 72 h; series mostly up to 28.7 µM
Method in brief: as §1

AS120 = assay: as above; settings: P. falciparum in erythrocytes, SYBR Green DNA, 72 h; series mostly up to 28.7 µM
Method in brief: as §1

CP191 = assay: as above; settings: P. falciparum in erythrocytes, SYBR Green DNA, 72 h; series mostly up to 28.7 µM
Method in brief: as §1

CP194 = assay: as above; settings: P. falciparum in erythrocytes, SYBR Green DNA, 72 h; series mostly up to 28.7 µM
Method in brief: as §1

CP201 = assay: as above; settings: P. falciparum in erythrocytes, SYBR Green DNA, 72 h; series mostly up to 28.7 µM
Method in brief: as §1

CP203 = assay: as above; settings: P. falciparum in erythrocytes, SYBR Green DNA, 72 h; series mostly up to 28.7 µM
Method in brief: as §1

CP215 = assay: as above; settings: P. falciparum in erythrocytes, SYBR Green DNA, 72 h; series mostly up to 28.7 µM
Method in brief: as §1

[3] = qHTS drug screen for cell cycle checkpoint inhibitors in PARPi-resistant BRCA-mutant ovarian cancer cell lines. (AID 1963452; calls by dose curve); settings: PEO1/OlaR viability, CellTiter-Glo luminescence, 96 h, stronger effect = lower value
Method in brief: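 PEO1, PEO4 and PEO1/OlaR ovarian cancer cells, 600 per well, exposed 96 h at 37C to a dilution series. Viability read by CellTiter-Glo luminescence, normalized to DMSO and empty wells; activity summarized as Z-AUC.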

[4] = TFE3-RCC UOK109 viability, measured here: UOK109 Z-AUC
[5] = TFE3-RCC viability, measured here: UOK124 Z-AUC
[6] = TFE3-RCC viability, measured here: UOK145 Z-AUC
[7] = at 28.7 µM (top of the series), parasite line A
[8] = at 28.7 µM (top of the series), parasite line B
[9] = at 12.8 µM (top of the series), parasite line A
[10] = at 12.8 µM (top of the series), parasite line B
[11] = measured here: PEO1 parental Z-AUC

CCN1CCCC1CNC(=O)c1cc(S(N)(=O)=O)ccc1OC (centres undefined)
0.447: z-score [1, 4]
0.799: z-score [1, 6]
0.683: z-score [1, 5]

COc1cccc(N(C)C(=S)Oc2ccc3c(c2)CCCC3)n1
0.559: z-score [1, 4]
1.67: z-score [1, 6]
0.578: z-score [1, 5]
inactive: activity, negative = inhibition [2, 7] -29.5% | activity, negative = inhibition [2, 8] -22.3% | Potency (AA1029) | Potency (ATS189) | Potency (ATS95) | Potency (C2A) | Potency (CP185) | Potency (CP192) | Potency (CP211) | Potency (CP217)

Nc1ccc(S(=O)(=O)Nc2ccccn2)cc1
inactive: activity, negative = inhibition [2, 9] -13.7% | activity, negative = inhibition [2, 10] -1.88% | Potency (3D7) | Potency (7G8) | Potency (AA1029) | Potency (AS120) | Potency (ATS189) | Potency (C2A) | Potency (CP185) | Potency (CP191) | Potency (CP192) | Potency (CP194) | Potency (CP201) | Potency (CP203) | Potency (CP211) | Potency (CP215) | Potency (CP217)
0.723: z-score [1, 6]
0.543: z-score [1, 5]
1.57: z-score [1, 4]

COc1cnc(NS(=O)(=O)c2ccc(N)cc2)nc1
inactive: activity, negative = inhibition [2, 9] 3.37% | activity, negative = inhibition [2, 10] 2.7% | Potency (3D7) | Potency (7G8) | Potency (AA1029) | Potency (AS120) | Potency (ATS189) | Potency (ATS95) | Potency (C2A) | Potency (CP185) | Potency (CP191) | Potency (CP192) | Potency (CP194) | Potency (CP201) | Potency (CP203) | Potency (CP211) | Potency (CP215) | Potency (CP217)

COc1ccc(C(=O)CC(=O)c2ccc(C(C)(C)C)cc2)cc1
1.06: Z-AUC ([3]; measured here: PEO4 Z-AUC)
inactive: Z-AUC [3] 1.49 | activity, negative = inhibition [2, 7] 0.965% | Potency (3D7) | Potency (AA1029) | Potency (AS120) | Potency (ATS189) | Potency (ATS95) | Potency (C2A) | Potency (CP185) | Potency (CP191) | Potency (CP192) | Potency (CP194) | Potency (CP201) | Potency (CP203) | Potency (CP211) | Potency (CP217)
0.772: Z-AUC [3, 11]

Oc1c(Cl)cc(Cl)c2cccnc12
inactive: Z-AUC [3] 0.201 | Potency (CP192) | Potency (CP201)
-0.27: Z-AUC ([3]; measured here: PEO4 Z-AUC)
-0.0999: Z-AUC [3, 11]
active: Potency ([2]; parasite line B) 10 µM | Potency (7G8) 6.31 µM | Potency (AS120) 11.2 µM | Potency (ATS189) 8.91 µM | Potency (ATS95) 7.94 µM | Potency (CP185) 11.2 µM | Potency (CP191) 11.2 µM | Potency (CP217) 8.91 µM

Cc1cccc(Nc2ccncc2S(=O)(=O)NC(=O)NC(C)C)c1
inactive: activity, negative = inhibition [2, 9] -0.953% | activity, negative = inhibition [2, 10] 11.1% | Potency (3D7) | Potency (7G8) | Potency (AA1029) | Potency (AS120) | Potency (ATS189) | Potency (ATS95) | Potency (C2A) | Potency (CP185) | Potency (CP191) | Potency (CP192) | Potency (CP194) | Potency (CP201) | Potency (CP203) | Potency (CP211) | Potency (CP215) | Potency (CP217)
0.581: z-score [1, 4]
0.17: z-score [1, 5]
0.58: z-score [1, 6]

CC(C)Cn1cnc2c(N)nc3ccccc3c21
inactive: Z-AUC [3] -0.974 | activity, negative = inhibition [2, 8] -10.9% | Potency (3D7) | Potency (AA1029) | Potency (AS120) | Potency (ATS189) | Potency (ATS95) | Potency (C2A) | Potency (CP185) | Potency (CP191) | Potency (CP192) | Potency (CP194) | Potency (CP201) | Potency (CP203) | Potency (CP211) | Potency (CP215) | Potency (CP217)
-0.536: Z-AUC [3, 11]
-1.36: Z-AUC ([3]; measured here: PEO4 Z-AUC)

CN1CCN(c2c(F)cc3c(=O)c(C(=O)O)cn4c3c2OCN4C)CC1
inactive: activity, negative = inhibition [2, 7] 4.43% | activity, negative = inhibition [2, 8] 17.6% | Potency (3D7) | Potency (7G8) | Potency (AA1029) | Potency (AS120) | Potency (ATS189) | Potency (ATS95) | Potency (C2A) | Potency (CP185) | Potency (CP191) | Potency (CP192) | Potency (CP194) | Potency (CP201) | Potency (CP203) | Potency (CP211) | Potency (CP215) | Potency (CP217)

Cc1ncc([N+](=O)[O-])n1CCO
inactive: activity, negative = inhibition [2, 7] -7.64% | activity, negative = inhibition [2, 8] 6.06% | Potency (3D7) | Potency (7G8) | Potency (AA1029) | Potency (AS120) | Potency (ATS189) | Potency (ATS95) | Potency (C2A) | Potency (CP185) | Potency (CP191) | Potency (CP192) | Potency (CP194) | Potency (CP201) | Potency (CP203) | Potency (CP211) | Potency (CP217)

CCCCOc1ccc(CC(=O)NO)cc1
active: Potency ([2]; parasite line A) 1.12 µM | Potency (3D7) 0.562 µM | Potency (7G8) 1.78 µM | Potency (AS120) 3.55 µM | Potency (ATS95) 3.55 µM | Potency (C2A) 1.58 µM | Potency (CP185) 3.98 µM | Potency (CP191) 2.24 µM | Potency (CP192) 4.05 µM | Potency (CP203) 3.61 µM | Potency (CP211) 2.56 µM
-0.748: Z-AUC ([3]; measured here: PEO4 Z-AUC)
inactive: Z-AUC [3] -0.866
-0.714: Z-AUC [3, 11]

NC(=O)N1c2ccccc2CC(=O)c2ccccc21
0.211: z-score [1, 4]
-0.025: z-score [1, 6]
inactive: activity, negative = inhibition [2, 7] -5.05% | activity, negative = inhibition [2, 8] -8.83% | Potency (3D7) | Potency (7G8) | Potency (AA1029) | Potency (AS120) | Potency (ATS189) | Potency (ATS95) | Potency (C2A) | Potency (CP185) | Potency (CP191) | Potency (CP192) | Potency (CP194) | Potency (CP201) | Potency (CP203) | Potency (CP211) | Potency (CP217)
0.361: z-score [1, 5]

CNS(=O)(=O)Cc1ccc2[nH]cc(CCN(C)C)c2c1
inactive: activity, negative = inhibition [2, 7] -10.9% | activity, negative = inhibition [2, 8] -3.89% | Potency (3D7) | Potency (7G8) | Potency (AA1029) | Potency (AS120) | Potency (ATS189) | Potency (ATS95) | Potency (C2A) | Potency (CP185) | Potency (CP191) | Potency (CP192) | Potency (CP194) | Potency (CP201) | Potency (CP203) | Potency (CP211) | Potency (CP217)

CC(C)OC(=O)OCOP(=O)(CO[C@H](C)Cn1cnc2c(N)ncnc21)OCOC(=O)OC(C)C
0.601: z-score [1, 6]
0.412: z-score [1, 4]
0.776: z-score [1, 5]
